In PubChem BioAssay AID2017 (National Center for Advancing Translational Sciences (NCATS), 2009):
Inconclusive results are not listed. Activity calls are given as the source filed them. The call rests on the fitted dose curve; in most records, active means well fitted curve in the direction sought with a large enough effect; inconclusive means small, poorly fitted or top-dose-only effect, or another doubt; inactive means no such curve, though single readings can be large or run the other way.

Tested on: 4-diphosphocytidyl-2-C-methyl-D-erythritol kinase IspE (bacterial, species not stated)
Experiment: Confirmatory Assay for Inhibitors of Human Galactokinase (GALK): CDP-Me assay counterscreen
Description: NIH Molecular Libraries Probe Production Centers Network [MLPCN] NIH Chemical Genomics Center [NCGC] MLPCN Grant: R03 MH085689-01 Assay Submitter (PI): Kent Lai (University of Utah School of Medicine, 50 N Mario Capecchi Drive, Salt Lake City, UT 84132) NCGC Assay Overview The GHMP kinase family is a unique class of important enzymes that plays an essential role in many metabolic processes. It contains more than 170 protein members among which are the galactokinase (GALK) and the CMK enzymes. GALK plays a crucial role in galactose processing and is a potential therapeutic target for Classic Galactosemia (OMIM: 230400). CMK is involved for the non-mevalonate synthesis of isoprenoids precursors and natural products like sterols or ubiquinones which are important to many biological functions. […]
NCGC Assay Protocol Summary: Three uL/well of substrate solution (15 uM ATP, 30 uM CDP-ME, 20 mM HEPES pH8.0, 5 mM MgCl2, 40 mM KCl, 1 mM DTT, 0.01% BSA final concentration) was dispensed into 1536-well, assay plates (Greiner, solid white medium-binding plates) with Aurora Discovery BioRAPTR Flying Reagent Dispenser (FRD; Beckton-Dickenson). […] After 1 min, luminescence was detected with the ViewLux plate reader (Perkin Elmer, Waltham, MA) using a 1 sec exposure time and 2x binning settings.

| Structure (SMILES) | outcome |
| --- | --- |
| COCCCn1c(N)c(C(=O)NCc2ccco2)c2nc3ccccc3nc21 | inactive |
| O=C1NC(=S)N(Cc2ccco2)C(=O)/C1=C\c1cccs1 | inactive |
